What all share (assay): NCI-60 one-dose screen, 48 h (100 = growth as untreated, 0 = no growth, -100 = all killed)
One assay deals with SR leukemia. The settings on record: 10 µM unless noted.
The subject of a further assay is RPMI-8226 leukemia. The following applies: 10 µM.
The test system of the next assay is OVCAR-8 ovarian. The settings on record: 10 µM unless noted.
For the next assay, the system named is OVCAR-5 ovarian. The settings on record: 10 µM unless noted.
Another assay deals with IGROV1 ovarian. The settings on record: 10 µM unless noted.
In a further assay the test system is OVCAR-3 ovarian. The following applies: 10 µM unless noted.
The test system of a further assay is HS 578T breast. The following applies: 10 µM unless noted.
The subject of a further assay is NCI/ADR-RES ovarian. The settings on record: 10 µM unless noted.
The test system of a further assay is OVCAR-4 ovarian. The following applies: 10 µM unless noted.
In another assay the test system is SK-OV-3 ovarian. The following applies: 10 µM.

This is an account of results in PubChem BioAssay (NCI).

The structures appear in SMILES notation. This is part of a sample that, as a whole, favours compounds with a hit. Of some 83,000 tested, about 20% had one in any assay.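 Growth was measured after 48 h exposure to one concentration of compound in 96-well plates. Values under 10 count as active.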 A number with no mark means an inactive call. Calls of active or inactive are those of the source.

As for `CN1CCN(c2ccc3nc(-c4ccc5nc(-c6ccc(C(F)(F)F)cc6)[nH]c5c4)[nH]c3c2)CC1`, the growth is -18.5% (active) in the assay with SR leukemia; -9.04% (active) with RPMI-8226 leukemia; 65.5% in the assay with OVCAR-8 ovarian; 110% in the assay with OVCAR-5 ovarian; 71.2% in the assay on IGROV1 ovarian; -17.3% (active) in the assay on OVCAR-3 ovarian. The figures for the growth with HS 578T breast and with NCI/ADR-RES ovarian were 26.4% and 102%, respectively.

For the compound `COC(=O)c1c2c(c(C)[n+]([O-])c1C)C(=O)C=C(NCc1ccc(F)c(Cl)c1)C2=O`, the growth is -1.19% (active) in the assay on SR leukemia; -32.7% (active) in the assay on RPMI-8226 leukemia; -21.2% (active) in the assay with OVCAR-8 ovarian; -91.8% (active) in the assay with OVCAR-5 ovarian; -55.2% (active) in the assay on IGROV1 ovarian; -41.4% (active) in the assay with OVCAR-3 ovarian. In addition, the growth was -24.2% (active) with HS 578T breast and -18.6% (active) with NCI/ADR-RES ovarian.

For `Cc1nc(NC(=O)COc2cccc(/C=C3\COc4ccccc4C3=O)c2)sc1C`, the growth is -69.5% (active) in the assay with SR leukemia; -74.2% (active) in the assay with RPMI-8226 leukemia; 7.04% (active) in the assay on OVCAR-8 ovarian; 55.1% with OVCAR-4 ovarian; 92.2% with SK-OV-3 ovarian; -83.3% (active) in the assay with OVCAR-3 ovarian. For the same compound, the growth in the assay on HS 578T breast was -33.7% (active).

Consider `COC(=O)c1c2c(c(C)[n+]([O-])c1C)C(=O)C=C(NCc1cccc(Cl)c1)C2=O`, for which the growth in the assay with SR leukemia is 1.95% (active); in the assay with RPMI-8226 leukemia, -31.9% (active); with OVCAR-8 ovarian it was -14.4% (active); in the assay with OVCAR-5 ovarian it was -87.2% (active); with IGROV1 ovarian it was -53.9% (active); in the assay on OVCAR-3 ovarian, -35.7% (active). The growth in the assay with HS 578T breast was -23.2% (active); with NCI/ADR-RES ovarian it was -12.7% (active).

As for `CCOc1ccc(-c2cnnn2-c2nonc2-n2cccc2)cc1`, the growth with SR leukemia is 1.35% (active); in the assay on OVCAR-8 ovarian, 25.9%; with OVCAR-5 ovarian, 41.1%; in the assay with OVCAR-4 ovarian, 39.6%; with SK-OV-3 ovarian it was -1.75% (active); in the assay on IGROV1 ovarian it was 36.5%. Further, in the assay on OVCAR-3 ovarian, the growth was -37.1% (active).

For the compound `CN(C)C(=S)SCN1C(=O)c2ccc([N+](=O)[O-])cc2S1(=O)=O`, the growth in the assay with SR leukemia is 75.8%; with RPMI-8226 leukemia it was 116%; with OVCAR-8 ovarian it was 98.5%; in the assay with OVCAR-4 ovarian, 103%; in the assay with SK-OV-3 ovarian, 107%; in the assay on IGROV1 ovarian, 104%. The results for the growth with OVCAR-3 ovarian, with HS 578T breast and in the assay with NCI/ADR-RES ovarian were 99.3%, 93% and 96.4%, respectively.

For the compound `COc1cc2oc(-c3ccc(O)cc3)cc(=O)c2c(O)c1I`, the growth was 79.3% in the assay on SR leukemia; 87.1% with RPMI-8226 leukemia; 96.3% in the assay with OVCAR-8 ovarian; 104% in the assay with OVCAR-5 ovarian; 114% with IGROV1 ovarian; 117% in the assay with OVCAR-3 ovarian. Further, the growth in the assay with HS 578T breast is 103%.

With `O=C(N/N=C(\CS(=O)(=O)c1ccccc1)c1cc2cc(Br)ccc2oc1=O)c1ccccc1`, the growth in the assay on SR leukemia was 122%; in the assay with RPMI-8226 leukemia, 121%; in the assay with OVCAR-8 ovarian it was 101%; in the assay with OVCAR-5 ovarian, 94.1%; in the assay with IGROV1 ovarian, 110%; in the assay with OVCAR-3 ovarian, 108%. In addition, the growth in the assay on HS 578T breast is 99.4%; with NCI/ADR-RES ovarian, 105%.

`COC(=O)c1c2c(c(C)[n+]([O-])c1C)C(=O)C=C(NCc1ccc(Cl)cc1)C2=O`: the growth in the assay with SR leukemia is 3.91% (active); in the assay on RPMI-8226 leukemia, -16.2% (active); in the assay with OVCAR-8 ovarian, 2.34% (active); with OVCAR-5 ovarian, -69% (active); with IGROV1 ovarian, -50.9% (active); in the assay with OVCAR-3 ovarian it was -28.6% (active). The growth was -19% (active) with HS 578T breast and -15.1% (active) with NCI/ADR-RES ovarian.

`NS(=O)(=O)c1ccc(C(=O)N/N=C(\CS(=O)(=O)c2ccccc2)c2cc3cc(Br)ccc3o2)cc1`: the growth in the assay with SR leukemia is 127%; in the assay on RPMI-8226 leukemia it was 98.3%; with OVCAR-8 ovarian, 75.2%; in the assay with OVCAR-5 ovarian, 99.8%; in the assay with IGROV1 ovarian it was 92.5%; in the assay on OVCAR-3 ovarian, 94.5%. Besides, the results for the growth in the assay on HS 578T breast and in the assay with NCI/ADR-RES ovarian were 80.7% and 98%, respectively.

As to `O=C(N/N=C/c1ccc(F)cc1)c1[nH]c2ccc(I)cc2c1-c1ccccc1`, the growth was 114% in the assay on SR leukemia; 22% in the assay on RPMI-8226 leukemia; 45.5% in the assay on OVCAR-8 ovarian; 37.2% with OVCAR-4 ovarian; -1.53% (active) in the assay on SK-OV-3 ovarian; 23.8% in the assay with IGROV1 ovarian. Besides, the growth in the assay on OVCAR-3 ovarian is 5.48% (active); in the assay with HS 578T breast, 51.8%.

In the case of `CCOC(=O)c1c(Cl)c2c(n1Cc1cc(OC)cc(OC)c1)-c1oncc1CCC2`, the growth in the assay with SR leukemia is 4.7% (active); in the assay on RPMI-8226 leukemia it was 9.5% (active); in the assay with OVCAR-8 ovarian, 38.9%; with OVCAR-5 ovarian, 49.5%; with SK-OV-3 ovarian, 27.5%; in the assay with OVCAR-3 ovarian it was -17.6% (active). Further, the growth in the assay with HS 578T breast was 29.6%; in the assay with NCI/ADR-RES ovarian, 8.44% (active).

With `COc1ccc(C(=O)COc2cccc(/C=C3\CSc4ccc(C)cc4C3=O)c2)cc1`, the growth with SR leukemia was -7.75% (active); in the assay with RPMI-8226 leukemia, -23.5% (active); in the assay on OVCAR-8 ovarian it was 66.4%; in the assay with OVCAR-4 ovarian it was 90.2%; with SK-OV-3 ovarian, 107%; with OVCAR-3 ovarian, 97.5%. Besides, the growth in the assay with HS 578T breast is 110%.

`CCCN(CCC)c1ccc(/C=C/c2ccc3cc(OCC)ccc3n2)cc1`: the growth with SR leukemia is -8.74% (active); in the assay with OVCAR-8 ovarian it was 94.6%; in the assay on OVCAR-5 ovarian it was 110%; in the assay with OVCAR-4 ovarian, 80.8%; with SK-OV-3 ovarian it was 104%; in the assay with IGROV1 ovarian, 99.6%. Besides, the growth with OVCAR-3 ovarian was 132%; with HS 578T breast, 66.5%; with NCI/ADR-RES ovarian, 93.1%.

As for `O=C(O)C[C@H](O)C[C@H](O)/C=C/c1c(C2CC2)nc2ccccc2c1-c1ccc(F)cc1`, the growth was 12.1% in the assay on SR leukemia; 61.5% in the assay with OVCAR-8 ovarian; 79% in the assay with OVCAR-5 ovarian; 111% with OVCAR-4 ovarian; 93.7% with SK-OV-3 ovarian; 53.4% in the assay with IGROV1 ovarian. Moreover, the growth with OVCAR-3 ovarian is 103%; with HS 578T breast, 70.1%; with NCI/ADR-RES ovarian, 37.2%.

Turning to `O=C(N/N=C(\CS(=O)(=O)c1ccccc1)c1cc2ccccc2oc1=O)c1ccccc1`, the growth in the assay with SR leukemia is 101%; with RPMI-8226 leukemia, 112%; in the assay on OVCAR-8 ovarian it was 100%; in the assay on OVCAR-5 ovarian it was 101%; in the assay on IGROV1 ovarian it was 109%; with OVCAR-3 ovarian, 111%. Also, the growth was 106% in the assay with HS 578T breast and 107% in the assay with NCI/ADR-RES ovarian.
